# Values without a mark were called inactive. Records with an inconclusive call do not appear. A call without a number means that no potency is given here. Active and inactive are the calls of the source. Unless noted, calls follow the shape of the dose curve; as a rule, active = well fitted curve in either direction with a large enough effect (not every such curve was filed as active); inconclusive = small, poorly fitted or top-dose-only effect, or another doubt; inactive = flat fitted curve, though single readings scatter.
# Key:
# [1] = AP1 Signaling Pathway (AID 357); conditions: ME-180 AP-1-bla reporter, EGF-induced, beta-lactamase ratio, 5 h; at 7.69 µM (top of the series) unless noted;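 also: ME-180 reporter cells stimulated with EGF at its EC50 level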
# In short: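 Modulation of EGF-driven AP-1 transcription was assessed with a beta-lactamase reporter in ME-180 cells. Compound and EC50 EGF were co-incubated 5 hours at 37 °C before 2.5-hour CCF4 loading at room temperature and dual-emission reading.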
# [2] = target: Cytochrome P450 1A2 (Homo sapiens) (UniProt P05177); assay: p450-cyp1a2 (AID 410; calls by dose curve; also: potency is read from the fitted curve at half-maximal effect)
# In short: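 O-Demethylation of luciferin 6' methyl ether by human CYP1A2 is monitored as luciferase luminescence. Substrate sits at Km (100uM); enzyme is 20nM. Values are scaled to 57 uM furafylline as maximal inhibition.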
# [3] = NFAT Signaling Pathway (AID 444); conditions: Jurkat NFAT-bla M1, carbachol, beta-lactamase ratio, 5 h; at 7.69 µM (top of the series) unless noted;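 also: carbachol stimulus at about its EC50 of 1 µM final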
# In short: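 Jurkat cells carrying an NFAT-driven β-lactamase reporter and co-transfected muscarinic M1 receptor were treated with compound plus carbachol (1 uM final, an EC50 level) for 5 h at 37 °C. CCF4 loading followed for 1 h at RT; 460/530 nm ratio gave %activity.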
# [4] = Stat Signaling Pathway (AID 446); conditions: ME-180 (cervical carcinoma) SIE beta-lactamase reporter, IL-6 stimulated, 5 h; at 7.69 µM (top of the series) unless noted;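 also: ME-180 cervical cancer cells given 40 pM IL-6 alongside compound; SIE-controlled beta-lactamase reporter measured as 460/530 nm FRET emission ratio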
# In short: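 Normalization used AC90 stimulation (300 pM IL-6) and AC90 inhibition (125 nM pan-JAK inhibitor at 40 pM IL-6). The underlying signal is SIE-driven beta-lactamase in ME-180 cells after 5 h IL-6 exposure with compound.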
# [5] = target: Mitogen-activated protein kinase 10 (Mus musculus) (UniProt Q61831); assay: JNK3 AlphaScreen Assay (AID 530);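 also: kinase came from lysate of stimulated human HepG2 cells; signal reports phosphorylation of biotinylated GST-cJun 1-79 at Ser73 with 10 µM ATP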
# In short: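 Phosphorylation of biotinylated GST-cJun(1-79) at Ser73 is measured by AlphaScreen proximity luminescence. Enzyme is JNK3 in HepG2 lysates activated with interleukin-1beta and tumor necrosis factor alpha; ATP is 10 uM final.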
# [6] = target: 3',5'-cyclic-AMP phosphodiesterase 4B (Homo sapiens) (UniProt Q07343); assay: qHTS Assay for Inhibitors of PDE-IV (AID 607; active = well fitted activation curve with a large enough effect in the main read-out, with a control signal flat, not every such curve was filed as active)
# In short: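 HEK293 ACTOne cells with CNG channel (1000/well), endogenous PDE4; membrane potential dye, compounds up to 22.9 uM final. Fluorescence Ex 535/Em 590; RO 20-1724 (100 uM final) as reference.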
# [7] = target: Cytochrome P450 2C19 (Homo sapiens) (UniProt P33261); assay: qHTS Assay for Inhibitors and Substrates of Cytochrome P450 2C19 (AID 899; active = well fitted curve in the direction sought with a large enough effect; an effect the other way counts as inactive or inconclusive; also: nearly all actives have a fitted effect of over 60% in size)
# In short: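 NADPH-dependent conversion of Luciferin-H EGE (10uM, at KM) by 5nM enzyme in 50mM KPO4, 60 min at 37C following 10 min compound preincubation. Stopped with luciferin detection buffer; luminescence read after 20 min.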
# [8] = target: Glucocorticoid receptor (Homo sapiens) (UniProt P04150); assay: GR-GFP Redistribution (AID 450;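 active = compounds whose dose series gives a full or clear partial fitted curve of increased nuclear translocation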; also: potency is read from the fitted curve at half-maximal effect); conditions: U2OS GR-GFP nuclear translocation, laser cytometry, 2 h
# [9] = target: Glucocorticoid receptor (Homo sapiens) (UniProt P04150); assay: GR-EFC Redistribution (AID 451; calls by dose curve; also: potency is read from the fitted curve at half-maximal effect); conditions: CHO-K1 GR-EFC translocation, beta-gal luminescence, 2 h
# In short: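 CHO-K1 cells stably expressing nuclear-localized β-gal enzyme acceptor and GR fused C-terminally to the enzyme donor fragment; ligand-driven nuclear translocation restores β-gal by complementation. Compounds titrated up to 46 uM final, 2 h at 37 °C; luminescence read.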
# [10] = target: Guanine nucleotide-binding protein G(i) subunit alpha-1 (Homo sapiens) (UniProt P63096); assay: qHTS Assay for Inhibitors of RGS12 GoLoco Motif Activity (Green Fluorophore) (AID 879; active = well fitted curve in the direction sought with a large enough effect; an effect the other way counts as inactive or inconclusive;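 also: negative values mean loss of peptide binding seen as reduced polarization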)
# In short: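 A drop in FITC polarization marked displacement of the FITC-tagged RGS12 GoLoco peptide (10 nM) from Gαi1 (50 nM). Compounds were incubated 10 min at room temperature in Tris pH 7.5 buffer containing 150 mM NaCl, 0.1 mM GDP and 0.05% NP40; unlabeled peptide titration served as control.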
# [11] = qHTS Assay for Identification of Small Molecule Agonists for Thrombopoietin (TPO) Signaling Pathway (AID 917; active = well fitted curve in the direction sought with a large enough effect; an effect the other way counts as inactive or inconclusive)
# In short: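 Cell-based luciferase reporter screen. Mouse Ba/F3 line stably expressing human TPO receptor; IL-3 removed overnight before plating. Co-treatment with compound and EC50 TPO (26 pM), 24 hrs at 37 C, then luminescence.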
# [12] = target: Muscarinic acetylcholine receptor M1 (Rattus norvegicus) (UniProt P08482); assay: qHTS Assay for Antagonists of Acetylcholine Muscarinic M1 Receptor: Measurement of IP-One Response (AID 944; active = well fitted curve in the direction sought with a large enough effect; an effect the other way counts as inactive or inconclusive; also: nearly all actives have a fitted effect of over 75% in size; also: potency is read from the fitted curve at half-maximal effect)
# In short: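 Antagonist mode with rat M1 receptor transfected into CHO cells. Compound is added first for 10 min, carbachol at its EC80 follows for 30 min, and lysis reagents then allow TR-FRET detection of accumulated IP1.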
# [13] = target: Pyruvate kinase PKM (Homo sapiens) (UniProt P14618); assay: qHTS Assay for Activators of Human Muscle Pyruvate Kinase (AID 954; active = well fitted curve in the direction sought with a large enough effect, not every such curve was filed as active)
# In short: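 Compound pinned into substrate mix (0.5 mM PEP, 0.1 mM ADP), then 0.1 nM PKM2 added; 1 h, RT. Stop/detection luciferase reagent added, luminescence read. Normalized to no-inhibition and no-enzyme or reference-inhibitor controls.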
# [14] = target: Alpha-galactosidase A (Homo sapiens) (UniProt P06280); assay: Counterscreen for Glucocerebrosidase Inhibitors: qHTS Assay for Human alpha-Galactosidase at pH 4.5 (AID 992; active = well fitted curve in the direction sought with a large enough effect; an effect the other way counts as inactive or inconclusive)
# In short: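 Steps: enzyme (2 nM final), then compound across 0.7 nM to 77 uM, then 80 uM fluorogenic galactopyranoside substrate; incubate 20 min at room temperature; quench at pH 10; measure fluorescence at 365/440 nm.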
# [15] = target: alpha-glucosidase (Oryza sativa, rice) (UniProt Q653V4); assay: Counterscreen for Glucocerebrosidase Inhibitors: qHTS Assay for Rice alpha-Glucosidase at pH 5.0 (AID 997; active = well fitted curve in the direction sought with a large enough effect; an effect the other way counts as inactive or inconclusive; also: potency is read from the fitted curve at half-maximal effect)
# In short: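 Endpoint fluorogenic assay at pH 5.0: compounds (0.7 nM to 77 uM) titrated against 4 nM rice enzyme and 400 uM 4-MU-alpha-glucoside for 20 min at room temperature; NaOH/glycine stop, read ex 365/em 440 nm, Hill-fitted AC50.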
# [16] = qHTS Assay for Identification of Small Molecule Antagonists for NFkB Signaling Pathway (AID 895; active = well fitted inhibition curve with a large enough effect in the signal ratio, with a control signal flat, not every such curve was filed as active; the % refers to the signal ratio)
# In short: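 NFkB-bla ME-180 cervical carcinoma cells with beta-lactamase reporter under NFkB response element; compounds added, then TNF alpha at 10 pM final (EC50), 5 h at 37 C. LiveBLAzer substrate 2 h, room temperature; emission 460/530 nm at 405 nm excitation.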
# [17] = target: Pyruvate kinase (Leishmania mexicana) (UniProt Q27686); assay: qHTS Validation Assay for Inhibitors of Leishmania Mexicana Pyruvate Kinase (AID 945; active = well fitted curve in the direction sought with a large enough effect; an effect the other way counts as inactive or inconclusive)
# In short: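 Mutant LmPYK (E451W), 0.2 nM, plus 0.5 mM PEP and 0.1 mM ADP in 50 mM imidazole pH 7.2 containing 0.01% Tween 20 and 0.05% BSA. Incubated 1 h at room temperature; luminescence via PKLight, normalized to DMSO.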
# [18] = target: Muscarinic acetylcholine receptor M1 (Rattus norvegicus) (UniProt P08482); assay: qHTS Assay for Antagonists of Acetylcholine Muscarinic M1 Receptor: Kinetic Measurement of Intracellular Calcium Response (AID 943; active = well fitted curve in the direction sought with a large enough effect; an effect the other way counts as inactive or inconclusive; also: nearly all actives have a fitted effect of over 75% in size; also: potency is read from the fitted curve at half-maximal effect;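 as to activity change, negative = inhibition: Fluo-4 calcium signal as peak divided by basal fluorescence over 4 min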)
# In short: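 Antagonism is measured as inhibition of the carbachol-evoked calcium rise in CHO cells transfected with rat M1. Cells are dye-loaded, exposed to compound for 10 min, then stimulated with 100 nM carbachol (EC80).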
# [19] = target: Cytochrome P450 3A4 (Homo sapiens) (UniProt P08684); assay: qHTS Assay for Activators of Cytochrome P450 3A4 (AID 885; active = well fitted curve in the direction sought with a large enough effect; an effect the other way counts as inactive or inconclusive; also: nearly all actives have a fitted effect of over 65% in size; also: potency is read from the fitted curve at half-maximal effect)
# In short: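 Human CYP3A4 dealkylates Luciferin-PPXE to luciferin, which luciferase detection converts to light. Substrate was at its KM (25uM), buffer 200mM KPO4, reaction 60 min at RT.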
# Sequence of Cytochrome P450 1A2 (Homo sapiens) (P05177 whole entry, looked up): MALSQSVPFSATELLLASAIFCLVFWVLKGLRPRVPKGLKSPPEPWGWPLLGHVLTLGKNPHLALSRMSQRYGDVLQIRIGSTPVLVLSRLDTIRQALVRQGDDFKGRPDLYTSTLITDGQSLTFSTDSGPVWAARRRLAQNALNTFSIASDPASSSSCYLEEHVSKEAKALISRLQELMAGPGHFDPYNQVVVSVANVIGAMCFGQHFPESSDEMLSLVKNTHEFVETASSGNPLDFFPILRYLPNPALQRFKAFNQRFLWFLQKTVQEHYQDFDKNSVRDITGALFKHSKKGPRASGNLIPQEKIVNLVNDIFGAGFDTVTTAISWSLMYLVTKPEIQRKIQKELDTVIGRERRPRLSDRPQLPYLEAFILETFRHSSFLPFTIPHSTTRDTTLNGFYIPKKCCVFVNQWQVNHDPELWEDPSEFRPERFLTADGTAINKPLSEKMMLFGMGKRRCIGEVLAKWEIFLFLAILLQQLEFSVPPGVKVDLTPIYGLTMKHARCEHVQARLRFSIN
# Sequence of Glucocorticoid receptor (Homo sapiens) (P04150 whole entry, looked up, the tested form may be a part): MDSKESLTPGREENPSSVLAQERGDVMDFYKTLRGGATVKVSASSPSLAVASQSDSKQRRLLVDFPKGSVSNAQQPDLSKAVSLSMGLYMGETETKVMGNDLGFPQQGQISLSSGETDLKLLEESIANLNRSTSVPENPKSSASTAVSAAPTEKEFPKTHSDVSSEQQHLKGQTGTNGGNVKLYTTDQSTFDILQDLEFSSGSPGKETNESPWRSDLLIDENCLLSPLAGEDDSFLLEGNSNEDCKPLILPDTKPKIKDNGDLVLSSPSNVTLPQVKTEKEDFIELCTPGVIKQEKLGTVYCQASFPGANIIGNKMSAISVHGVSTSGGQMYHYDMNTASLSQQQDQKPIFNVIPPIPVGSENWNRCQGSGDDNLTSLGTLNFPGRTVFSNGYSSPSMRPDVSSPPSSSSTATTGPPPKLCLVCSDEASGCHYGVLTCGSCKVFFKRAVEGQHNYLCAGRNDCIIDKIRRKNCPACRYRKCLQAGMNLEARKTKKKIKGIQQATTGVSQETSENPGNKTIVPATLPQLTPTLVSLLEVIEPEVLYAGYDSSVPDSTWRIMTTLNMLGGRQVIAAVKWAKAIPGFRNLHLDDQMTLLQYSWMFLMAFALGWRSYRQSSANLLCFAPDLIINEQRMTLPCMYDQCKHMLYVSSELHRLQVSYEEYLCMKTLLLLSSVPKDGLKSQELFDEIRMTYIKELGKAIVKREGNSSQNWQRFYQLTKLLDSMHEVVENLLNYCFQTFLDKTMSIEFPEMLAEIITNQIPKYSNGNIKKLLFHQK
# Sequence of Alpha-galactosidase A (Homo sapiens) (P06280 whole entry, looked up): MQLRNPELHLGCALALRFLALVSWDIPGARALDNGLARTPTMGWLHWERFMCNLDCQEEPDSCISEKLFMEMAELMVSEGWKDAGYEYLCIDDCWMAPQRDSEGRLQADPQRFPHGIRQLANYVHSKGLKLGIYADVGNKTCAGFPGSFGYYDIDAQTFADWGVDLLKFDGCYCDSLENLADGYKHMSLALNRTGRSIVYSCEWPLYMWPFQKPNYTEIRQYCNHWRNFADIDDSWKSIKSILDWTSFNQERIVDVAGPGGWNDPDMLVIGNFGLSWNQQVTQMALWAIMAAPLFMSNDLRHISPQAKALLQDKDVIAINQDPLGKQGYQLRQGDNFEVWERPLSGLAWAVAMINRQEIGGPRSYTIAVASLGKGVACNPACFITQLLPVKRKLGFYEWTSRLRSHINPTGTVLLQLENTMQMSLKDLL
# Sequence of Muscarinic acetylcholine receptor M1 (Rattus norvegicus) (P08482 whole entry, looked up): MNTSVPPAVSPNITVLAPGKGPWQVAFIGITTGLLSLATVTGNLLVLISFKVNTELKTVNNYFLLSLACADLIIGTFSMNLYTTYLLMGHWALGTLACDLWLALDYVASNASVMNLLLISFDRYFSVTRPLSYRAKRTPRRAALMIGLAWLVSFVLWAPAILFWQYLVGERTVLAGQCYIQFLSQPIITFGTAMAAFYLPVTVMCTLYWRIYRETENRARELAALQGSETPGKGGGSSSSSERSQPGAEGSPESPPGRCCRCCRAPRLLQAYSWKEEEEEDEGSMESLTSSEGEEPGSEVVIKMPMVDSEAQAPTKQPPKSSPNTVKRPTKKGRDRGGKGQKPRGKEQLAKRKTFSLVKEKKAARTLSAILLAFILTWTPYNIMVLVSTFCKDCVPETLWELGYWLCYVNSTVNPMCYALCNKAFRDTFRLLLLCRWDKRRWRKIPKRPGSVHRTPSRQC
# Sequence of Guanine nucleotide-binding protein G(i) subunit alpha-1 (Homo sapiens) (P63096 whole entry, looked up): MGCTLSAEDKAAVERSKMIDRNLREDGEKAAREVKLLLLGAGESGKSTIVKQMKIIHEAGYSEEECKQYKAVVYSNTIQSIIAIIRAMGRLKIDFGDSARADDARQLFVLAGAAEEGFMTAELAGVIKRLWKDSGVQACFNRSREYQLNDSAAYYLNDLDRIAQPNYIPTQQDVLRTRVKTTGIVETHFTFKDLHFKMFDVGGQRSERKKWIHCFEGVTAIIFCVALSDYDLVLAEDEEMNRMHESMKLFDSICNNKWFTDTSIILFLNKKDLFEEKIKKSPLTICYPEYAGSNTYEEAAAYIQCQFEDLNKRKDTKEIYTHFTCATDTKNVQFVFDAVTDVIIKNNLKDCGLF
# Sequence of Pyruvate kinase (Leishmania mexicana) (Q27686 2-499 E452W): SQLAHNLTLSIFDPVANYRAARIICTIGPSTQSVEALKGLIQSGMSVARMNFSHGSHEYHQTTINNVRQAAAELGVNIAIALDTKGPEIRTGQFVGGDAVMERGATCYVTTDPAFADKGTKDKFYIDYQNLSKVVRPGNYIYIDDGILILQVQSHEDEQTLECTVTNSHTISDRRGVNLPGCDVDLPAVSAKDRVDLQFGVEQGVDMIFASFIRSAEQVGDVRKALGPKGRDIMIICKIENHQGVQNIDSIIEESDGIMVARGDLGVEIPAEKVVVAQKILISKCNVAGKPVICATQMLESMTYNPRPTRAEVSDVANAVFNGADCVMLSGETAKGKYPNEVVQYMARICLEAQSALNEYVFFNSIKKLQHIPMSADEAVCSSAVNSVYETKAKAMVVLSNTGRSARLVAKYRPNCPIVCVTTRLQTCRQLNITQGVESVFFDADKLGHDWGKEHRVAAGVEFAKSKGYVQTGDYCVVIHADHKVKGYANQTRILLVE
# Sequence of Cytochrome P450 3A4 (Homo sapiens) (P08684 whole entry, looked up): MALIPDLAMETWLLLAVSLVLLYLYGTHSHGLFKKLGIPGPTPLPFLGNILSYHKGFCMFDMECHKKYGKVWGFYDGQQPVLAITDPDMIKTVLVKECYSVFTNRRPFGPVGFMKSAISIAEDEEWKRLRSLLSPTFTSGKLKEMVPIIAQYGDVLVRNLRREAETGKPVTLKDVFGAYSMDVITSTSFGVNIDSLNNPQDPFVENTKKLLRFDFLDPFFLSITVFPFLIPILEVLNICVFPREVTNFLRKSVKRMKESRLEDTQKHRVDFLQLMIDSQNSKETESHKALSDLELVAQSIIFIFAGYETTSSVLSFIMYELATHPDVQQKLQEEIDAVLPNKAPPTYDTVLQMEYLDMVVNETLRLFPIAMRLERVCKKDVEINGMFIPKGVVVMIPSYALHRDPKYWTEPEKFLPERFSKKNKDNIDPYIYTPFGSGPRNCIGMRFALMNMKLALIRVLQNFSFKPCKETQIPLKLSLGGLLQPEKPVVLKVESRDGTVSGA
# Sequence of Pyruvate kinase PKM (Homo sapiens) (P14618 whole entry, looked up): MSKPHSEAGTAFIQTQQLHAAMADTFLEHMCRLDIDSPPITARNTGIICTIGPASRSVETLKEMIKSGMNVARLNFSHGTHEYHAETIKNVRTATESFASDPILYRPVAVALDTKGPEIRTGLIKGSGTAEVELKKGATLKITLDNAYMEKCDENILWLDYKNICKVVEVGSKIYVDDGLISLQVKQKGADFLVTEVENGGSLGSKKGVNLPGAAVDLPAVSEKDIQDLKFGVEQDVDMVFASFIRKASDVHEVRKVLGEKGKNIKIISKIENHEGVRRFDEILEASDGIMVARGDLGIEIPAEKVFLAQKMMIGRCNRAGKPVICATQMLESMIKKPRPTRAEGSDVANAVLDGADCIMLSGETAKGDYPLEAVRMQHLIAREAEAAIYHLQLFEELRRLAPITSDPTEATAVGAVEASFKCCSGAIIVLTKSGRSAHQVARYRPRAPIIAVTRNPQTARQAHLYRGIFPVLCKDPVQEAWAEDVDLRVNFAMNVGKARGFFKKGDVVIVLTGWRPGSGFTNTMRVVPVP
# Sequence of 3',5'-cyclic-AMP phosphodiesterase 4B (Homo sapiens) (Q07343 whole entry, looked up): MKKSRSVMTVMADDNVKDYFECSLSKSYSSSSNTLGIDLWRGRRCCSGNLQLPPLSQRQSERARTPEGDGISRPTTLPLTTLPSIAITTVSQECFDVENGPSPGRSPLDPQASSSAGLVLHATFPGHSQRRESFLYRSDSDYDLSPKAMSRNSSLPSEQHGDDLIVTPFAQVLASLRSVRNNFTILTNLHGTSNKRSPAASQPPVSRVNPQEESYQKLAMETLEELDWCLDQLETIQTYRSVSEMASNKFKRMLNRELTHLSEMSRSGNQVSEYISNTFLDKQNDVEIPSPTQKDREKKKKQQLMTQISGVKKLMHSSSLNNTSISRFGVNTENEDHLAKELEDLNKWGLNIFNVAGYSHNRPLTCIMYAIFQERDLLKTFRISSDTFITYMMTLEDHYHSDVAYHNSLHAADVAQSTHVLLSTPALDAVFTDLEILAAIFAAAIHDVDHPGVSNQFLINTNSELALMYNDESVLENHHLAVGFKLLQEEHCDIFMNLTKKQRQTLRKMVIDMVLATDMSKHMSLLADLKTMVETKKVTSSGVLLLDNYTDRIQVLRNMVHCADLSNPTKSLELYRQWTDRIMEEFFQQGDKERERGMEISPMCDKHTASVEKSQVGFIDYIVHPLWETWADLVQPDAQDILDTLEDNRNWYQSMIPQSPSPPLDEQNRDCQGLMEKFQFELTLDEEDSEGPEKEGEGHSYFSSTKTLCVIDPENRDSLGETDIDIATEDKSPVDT
smiles,measurement,setting,value
CCC[C@@H]1O[C@@H]2C[C@@H]3[C@@H]4CCC5=CC(=O)C=C[C@@]5(C)[C@H]4[C@H](O)C[C@@]3(C)[C@@]2(C(=O)CO)O1,"activity change, negative = inhibition",[1],8.13% [at 38 µM]
same,Potency,[2],inactive
same,"activity change, negative = inhibition",[3],9.04% [at 38 µM]
same,"activity, negative = inhibition",[4],6.66% [at 38 µM]
same,Potency,[5],inactive
same,Potency,[6],inactive
same,Potency,[7],inactive
COC(=O)[C@](C)(N)Cc1ccc(O)cc1,"activity change, negative = inhibition",[1],9.7% [at 38 µM]
same,Potency,[2],inactive
same,"activity, negative = inhibition",[4],-6.8% [at 38 µM]
same,Potency,[8],> 46 µM
same,Potency,[9],> 46 µM
same,Potency,[5],inactive
same,Potency,[6],inactive
same,outcome,[10],inactive
same,outcome,[11],inactive
same,Potency,[12],inactive
same,outcome,[13],inactive
same,outcome,[14],inactive
same,Potency,[15],inactive
OC[C@@H]1NC[C@@H](O)[C@H]1O,Potency,[2],inactive
same,"activity change, negative = inhibition",[3],8.18% [at 38 µM]
same,"activity, negative = inhibition",[4],-5.61% [at 38 µM]
same,Potency,[8],> 46 µM
same,Potency,[9],> 46 µM
same,Potency,[5],inactive
same,Potency,[6],inactive
same,outcome,[10],inactive
same,Potency,[16],inactive
same,outcome,[11],inactive
same,outcome,[17],inactive
same,outcome,[13],inactive
same,Potency,[15],12.6 µM (active)
COc1cc2c(cc1O)CC[C@@H]1[C@@H]2CC[C@@]2(C)[C@H](O)CC[C@H]12,"activity change, negative = inhibition",[1],-4.01% [at 38 µM]
same,"activity change, negative = inhibition",[3],-2.76% [at 38 µM]
same,"activity, negative = inhibition",[4],-17.5% [at 38 µM]
same,Potency,[8],> 46 µM
same,Potency,[9],> 46 µM
same,Potency,[5],inactive
same,Potency,[6],inactive
same,outcome,[10],inactive
same,Potency,[18],inactive
same,Potency,[12],inactive
same,outcome,[13],inactive
same,outcome,[14],inactive
same,Potency,[15],inactive
C[N+](C)(C)CC(=O)N/N=C\c1c(O)ccc2ccccc12,"activity change, negative = inhibition",[1],3.17%
same,"activity change, negative = inhibition",[3],-5.58%
same,"activity, negative = inhibition",[4],10.1%
same,Potency,[8],> 46 µM
same,Potency,[9],> 9.22 µM
same,Potency,[5],inactive
same,Potency,[6],inactive
C[C@H](C(=O)c1ccncc1)c1ccccn1,"activity change, negative = inhibition",[1],0.391%
same,"activity change, negative = inhibition",[3],-8.81%
same,"activity, negative = inhibition",[4],8.11%
same,Potency,[8],> 46 µM
same,Potency,[9],> 9.22 µM
same,Potency,[5],inactive
same,Potency,[6],inactive
same,Potency,[19],inactive
N[C@@]1(C(=O)O)CCC[C@@H]1C(=O)O,"activity change, negative = inhibition",[1],6.92%
same,"activity change, negative = inhibition",[3],10.2%
same,"activity, negative = inhibition",[4],9.09%
same,Potency,[8],> 46 µM
same,Potency,[9],> 9.22 µM
same,Potency,[5],inactive
same,Potency,[6],inactive
C/C(=N\[N+](C)(C)C)c1ccc(C)c(C)c1,"activity change, negative = inhibition",[1],10%
same,"activity change, negative = inhibition",[2],-16.9% [at 2.29 µM]
same,"activity, negative = inhibition",[4],6.61%
same,Potency,[8],> 46 µM
same,Potency,[9],> 9.22 µM
same,Potency,[5],inactive
same,Potency,[6],inactive
CS(=O)(=O)Nc1ccc(Nc2c3ccccc3nc3ccccc23)cc1,"activity change, negative = inhibition",[1],0.883%
same,Potency,[2],3.98 µM (active)
same,"activity, negative = inhibition",[4],25.9%
same,Potency,[8],> 46 µM
same,Potency,[9],> 9.22 µM
same,Potency,[5],inactive
same,Potency,[6],inactive
C[C@@H](COc1ccc(/C=C\c2ccccc2)cc1)[N+](C)(C)C,"activity change, negative = inhibition",[1],-11.9% [at 38 µM]
same,Potency,[2],inactive
same,"activity, negative = inhibition",[4],-2.8% [at 38 µM]
same,Potency,[8],> 46 µM
same,Potency,[9],> 46 µM
same,Potency,[5],inactive
same,Potency,[6],inactive
same,outcome,[10],inactive
same,Potency,[19],inactive
same,Potency,[16],inactive
same,Potency,[7],inactive
same,outcome,[11],inactive
same,Potency,[18],4.47 µM (active)
same,Potency,[12],7.08 µM (active)
same,outcome,[17],inactive
same,outcome,[13],inactive
same,outcome,[14],inactive
C[C@@H](CN1CCC(Cc2ccccc2)CC1)[C@H](O)c1ccc(O)cc1,"activity change, negative = inhibition",[1],7.29% [at 38 µM]
same,Potency,[2],12.6 µM (active)
same,"activity, negative = inhibition",[4],-25.3% [at 38 µM]
same,Potency,[8],> 46 µM
same,Potency,[9],> 46 µM
same,Potency,[5],inactive
same,Potency,[6],inactive
same,outcome,[10],inactive
same,Potency,[19],10 µM (active)
same,outcome,[11],inactive
same,Potency,[18],5.62 µM (active)
same,Potency,[12],7.08 µM (active)
same,outcome,[17],inactive
same,outcome,[13],inactive
same,outcome,[14],inactive
same,Potency,[15],inactive
Nc1ccc(N=Nc2ccc(-c3ccc(O)cc3)cc2)c2ccc(S(=O)(=O)O)cc12,"activity change, negative = inhibition",[2],-17.8% [at 2.29 µM]
same,Potency,[8],> 46 µM
same,Potency,[9],> 9.22 µM
same,Potency,[6],inactive
Cc1c(Cl)cc(C(C)(C)C)c(O)c1Cc1c(C)c(Cl)cc(C(C)(C)C)c1O,"activity change, negative = inhibition",[1],10.4%
same,Potency,[8],> 46 µM
same,Potency,[9],> 9.22 µM
same,Potency,[5],inactive
same,Potency,[6],inactive
COc1ccc(CCN(C)CCC[C@@](C#N)(c2cc(OC)c(OC)c(OC)c2)C(C)C)cc1OC,"activity change, negative = inhibition",[3],-29.4% [at 38 µM]
same,"activity, negative = inhibition",[4],-12.4% [at 38 µM]
same,Potency,[8],> 46 µM
same,Potency,[9],> 46 µM
same,outcome,[10],inactive
same,outcome,[11],inactive
same,Potency,[12],inactive
same,outcome,[17],inactive
same,outcome,[13],inactive
same,outcome,[14],inactive
same,Potency,[15],inactive
